Compounds with a hit are over-represented: about 3.6% of the library has one in this group of screens.
Abeta yeast res: compounds reversing amyloid beta toxicity in yeast; yeast expressing A-beta42, growth rescue, OD600, 48 h; response scale: 0% DMSO, 100% iron-clioquinol control; Potency, µM (doses to about 46.1 µM), usual class: activators; 410,000 tested, 0.063% active; AID 1347071; further: nearly all actives have a fitted effect of over 55% in size
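Yeast growth medium received pinned compounds, then yeast cells expressing toxic A-beta were added; plates incubated at 30 C for 48 hr. Growth read as absorbance at 600 nm, normalized to DMSO and equimolar FeCl3 plus clioquinol controls.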
FUS yeast rescue: rescues growth of FUS-expressing yeast | S. cerevisiae FUS-expressing, growth rescue, OD600, 24 h | Potency, µM (titrated, usually from 76.6 µM), hits mostly activators | 390,000 tested, 0.24% active | AID 1347120; further: nearly all actives have a fitted effect of over 55% in size
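Quantitative HTS measuring growth restoration of FUS-toxic yeast. Galactose-induced cells (OD 0.005) were exposed 24hr at 30C to compounds at several concentrations, then absorbance at 600 nm was recorded.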
ClpP mod: qHTS Assay for Activators of ClpP; 340,000 tested, 1.9% active; purified B. subtilis ClpP, FRET peptide cleavage, 20 min; ATP-dependent Clp protease proteolytic subunit (Bacillus subtilis (strain 168)), P80244; Potency, µM (doses to about 57.5 µM); active means well fitted falling curve with a large enough effect; inconclusive means small, poorly fitted or top-dose-only effect; inactive means no such curve, though single readings can be large or run the other way; further: the source files actives as falling curves though it sought activators and does not explain the sign; nearly all actives have a fitted effect of over 65% in size
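FRET quenching reversal measured ClpP activation: 10 microg/mL B. subtilis ClpP at pH 8 with the FRET-FV decapeptide, read at 430 nm after 320 nm excitation. The 20-min minus 0-min signal was scaled between DMSO/no-enzyme wells and ADEP (5.8 microM final).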
TDP-43 yeast inh: inhibitors of TDP-43 toxicity in yeast; TDP-43 expressing yeast growth rescue, BacTiter-Glo, 24 h; Potency, µM (top dose mostly 46.1 µM), actives largely listed as activators; 410,000 tested, 1.8% active; further: nearly all actives have a fitted effect of over 50% in size
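Yeast expressing TDP-43 (pregrown in raffinose, seeded at OD600=0.02 in galactose medium) exposed to compounds 24 hr at 30 deg C. Growth read by BacTiter-Glo luminescence; rescue of toxicity appears as increased signal.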
Mm-Cpn inhibitor: inhibitors of Methanococcus maripaludis chaperonin TRiC (MmCpn); 330,000 tested, 0.031% active; AID 504842; Potency, µM (doses to about 76.9 µM), actives largely listed as inhibitors; purified Mm-Cpn ATPase, ADP Transcreener TR-FRET; further: nearly all actives have a fitted effect of over 80% in size
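Inhibition of chaperonin ATP hydrolysis is measured as reduced ADP production, detected by competitive TR-FRET in which signal falls with ADP. Final enzyme 25 nM and ATP 10 uM, reacted 30 min at 37°C.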
aSyn rescue: inhibitors of alpha-synuclein toxicity in yeast. Yeast expressing alpha-synuclein, growth rescue, BacTiter-Glo, 24 h. Potency, µM (series often up to 46.1 µM), usual class: activators. 370,000 tested, 0.14% active. AID 652106; further: nearly all actives have a fitted effect of over 65% in size
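Screening used galactose-induced yeast with toxic alpha-synuclein levels, exposed to compound for 24 hr at 30 deg C. Cell growth, read with BacTiter-Glo luminescence, gave the measured signal.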
ClpP inh valid: Bacillus subtilis ClpP inhibition, validated hit. AID 743245. Potency, µM (doses to about 57.5 µM), actives largely listed as inhibitors. shares compounds with ClpP mod. 470 tested, 40% active. purified B. subtilis ClpP, FRET-FV substrate cleavage, 20 min; further: nearly all actives have a fitted effect of over 70% in size
Each line names hits and unclear results; the compound was inactive in the other large screens (follow-up assays come after a bar, where shown). Unless noted, the call rests on the fitted dose curve; in most records, active means well fitted curve in the direction sought with a large enough effect; inconclusive means small, poorly fitted or top-dose-only effect, or another doubt; inactive means no such curve, though single readings can be large; an effect the other way counts as inactive or inconclusive.

Cc1cc(OCc2nn[nH]n2)c2c3c(c(=O)oc2c1)CCCC3	ClpP mod 6.3µM | ClpP inh valid 27µM
C=C1C=C(C(F)F)n2ncc(C(=O)NCc3ccccc3F)c2N1	none (no result: Abeta yeast res, FUS yeast rescue, TDP-43 yeast inh, Mm-Cpn inhibitor)
CNC(=O)Oc1ccc(-c2cn3cc(Cl)ccc3n2)cc1	ClpP mod 8.9µM | ClpP inh valid inconclusive
CCN(CC(=O)Nc1ccccc1C(F)(F)F)C(=O)CCSc1ccc(F)cc1	ClpP mod 12.6µM
CC(C)(C)c1ccc(C(=O)Nc2ccc3nc(SCC(=O)N4CCCC4)sc3c2)cc1	FUS yeast rescue inconclusive, ClpP mod inconclusive, TDP-43 yeast inh inconclusive (no result: Mm-Cpn inhibitor, aSyn rescue)
COc1ccc(N2CCN(C(CNC(=O)Oc3ccccc3)c3cccnc3)CC2)cc1 (stereo not given)	none
C[C@]12Cc3cn4c(nc3C=C1CCC1C2CC[C@@]2(C)[C@H]1CC[C@@]2(O)C#N)nc1ccccc14 (stereo not given in full)	none (no result: Abeta yeast res, FUS yeast rescue, ClpP mod, TDP-43 yeast inh, Mm-Cpn inhibitor)
COc1ccccc1NC(=O)c1oc2ccccc2c1NC(=O)c1ccccc1C(F)(F)F	none (no result: Mm-Cpn inhibitor, aSyn rescue) | ClpP inh valid 31µM
Cc1cccc(C)c1NC(=O)c1cccn(Cc2ccc3c(c2)OC(F)(F)O3)c1=O	FUS yeast rescue inconclusive, TDP-43 yeast inh 20µM
N#CCCN	none (no result: Abeta yeast res, FUS yeast rescue, ClpP mod, TDP-43 yeast inh, Mm-Cpn inhibitor)
O=C1/C(=C/c2ccc(F)cc2)Oc2cc(OC(=O)N3CCOCC3)ccc21	ClpP mod 17.8µM
Cc1cc(OCc2ccc([N+](=O)[O-])cc2)c2c3c(c(=O)oc2c1)CCCC3	none
COC(=O)c1ccc(N2C(=O)CC(N3CCC(n4c(=O)[nH]c5ccccc54)CC3)C2=O)cc1 (stereo not given)	none
CCCCCCCCCCCCCC(=O)O[C@@H]1[C@@H](C)[C@@]2(O)[C@@H](C=C(CO)C[C@@]3(O)C(=O)C(C)=C[C@@H]23)C2C(C)(C)[C@@]21OC(C)=O (stereo not given in full)	none (no result: Abeta yeast res, FUS yeast rescue, ClpP mod, TDP-43 yeast inh, Mm-Cpn inhibitor)
Oc1ccc2c3c1O[C@H]1c4oc5ccccc5c4C[C@@]4(O)C(C2)N(CC2CC2)CCC314 (stereo not given in full)	none (no result: Abeta yeast res, FUS yeast rescue, ClpP mod, TDP-43 yeast inh, Mm-Cpn inhibitor)
CCC(=O)c1cn(Cc2ccccc2C#N)c2ccccc12	TDP-43 yeast inh 25.1µM
COc1cccc(Cn2c(-c3cccs3)noc2=O)c1	TDP-43 yeast inh inconclusive
Oc1ccccc1/C=N/[n+]1ccccc1	none (no result: ClpP mod)
CCC(=NCc1ccc2c(c1)OCO2)c1c(O)n(C2CCCCC2)c(=O)[nH]c1=O	TDP-43 yeast inh 20µM
Cc1ccc(C(=O)CN2CCOCC2)cc1	none (no result: Abeta yeast res, FUS yeast rescue, TDP-43 yeast inh, Mm-Cpn inhibitor, aSyn rescue)

Screening data (PubChem BioAssay)
